Records with an inconclusive call do not appear. Active and inactive are the calls of the source. Unless noted, calls come from the whole dose curve; as a rule, active = well fitted curve in the direction sought with a large enough effect; inconclusive = small, poorly fitted or top-dose-only effect, or another doubt; inactive = no such curve, though single readings can be large; an effect the other way counts as inactive or inconclusive.
Experiments:
[1] = molecular target: ATP-dependent DNA helicase Q1 (Homo sapiens) (UniProt P46063); assay: qHTS Validation Assay for Inhibitors of RecQ-Like Dna Helicase 1 (RECQ1) (AID 2353);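 note: plate controls were DMSO vehicle for no effect and enzyme-free control for full effect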
Outline: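 RECQ1T1 50 nM; forked duplex (20 bp + 30-nt ss tails) 200 nM, ATP 2 mM final; pH 8.0, 2 mM MgCl2, 2.5 ug/ml poly(dI-dC); 15 min compound preincubation; discontinuous kinetic read over 2 h at RT.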

[2] = Quantitative high throughput screen for delayed death inhibitors of the malarial parasite plastid, 96 hour incubation (AID 488745); note: % is set by controls: 0 for no effect and ±100 for the full control effect; nearly all actives have a fitted effect of over 70% in size
Outline: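 Two-generation (96 h) exposure of luciferase-reporter P. falciparum in erythrocytes, 2% hematocrit, 0.1% parasitemia final, 37 C, 5% CO2, RPMI 1640 with 0.5% Albumax. Growth inhibition scored by reduced luminescence.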

[3] = molecular target: Transient receptor potential cation channel subfamily V member 1 (Homo sapiens) (UniProt Q8NER1); assay: HTS Assay for Compounds that Act as Enhancers of the Vanilloid Receptor 1 (AID 488979); note: 0% is about no effect
Outline: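 Calcium influx kinetics via Fluo-8 (480/520 nm) in TRPV1-expressing cells, 2000/well cultured overnight at 35.5C. Compound-alone read 3 min (agonist phase), followed by EC20 capsaicin challenge for 2 min (enhancer phase).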

[4] = molecular target: Thyrotropin receptor (Homo sapiens) (UniProt P16473); assay: qHTS Assay for Antagonists of the Thyroid Stimulating Hormone Receptor (AID 488980); note: 0% is about no effect
Outline: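 Cells expressing human TSHR (HEK293) are dispensed in HBSS/HEPES containing 70 uM RO 20-1724, compound is added, then TSH at EC80 (4 nM final). Antibody in lysis buffer follows, 30 minutes at room temperature before HTRF detection.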

[5] = molecular target: Thyrotropin-releasing hormone receptor (Homo sapiens) (UniProt P34981); assay: qHTS for Small Molecule Agonists and Allosteric Enhancers of Human TRH Receptor: Validation Screen for Agonists (AID 493127;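 active = calcium activation more than 3 SD above the typical response in the agonist read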;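 note: intracellular calcium rise by fluo-8 fluorescence before TRH EC20 addition; 0% is about no effect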); details: TRH receptor agonist cell assay; at 2 µM; active compounds read high
Outline: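 Kinetic fluorescence assay of agonist-induced calcium release: overnight-plated TRHR cells, room-temperature fluo-8 loading, baseline then compound addition with per-second reads.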

[6] = molecular target: Galactokinase (Homo sapiens) (UniProt P51570); assay: qHTS Validation Assay for Inhibitors of Human Galactokinase (GALK) (AID 493189); note: 0% is about no effect
Outline: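 Compounds were pin-transferred into ATP buffer, then GALK-galactose mix was added (final 5 nM enzyme, 100 uM galactose, 35 uM ATP). After 1 h at room temperature, remaining ATP was measured luminescently.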

[7] = Validation screen for small molecules that induce DNA re-replication in SW480 colon adenocarcinoma cells (AID 504364); note: 0% is about no effect
Outline: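 Hoechst-stained SW480 nuclei, imaged at 405 nm excitation after 48 hr compound exposure, were counted for elevated DNA content as the re-replication signal.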

[8] = molecular target: ATP-dependent 6-phosphofructokinase (Trypanosoma brucei brucei) (UniProt O15648); assay: qHTS Assay to Find Inhibitors of T. brucei phosphofructokinase: hit validation (AID 492961);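 note: luminescence reports ADP formed as PFK phosphorylates fructose-6-phosphate with ATP; % is set by controls: 0 for no effect and ±100 for the full control effect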
Outline: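 ADP-Glo luminescence read-out of ADP formed by 1.25 nM PFK from 0.1 mM ATP and 0.5 mM F6P (TEA pH 8.0, 45 min, RT). Compounds titrated; activity normalized to no-enzyme and full-enzyme controls.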

AS120 = assay: qHTS profiling for inhibitors of Plasmodium falciparum proliferation (AID 504749);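 note: 0% = DMSO vehicle and full inhibition = artemisinin control; nearly all actives have a fitted effect of over 60% in size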; details: P. falciparum in erythrocytes, SYBR Green DNA, 72 h; series mostly up to 28.7 µM
Outline: (§1)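 In a 72 h erythrocytic culture (37 C, humidified, 5% CO2) at 2.5% hematocrit and 0.3% starting parasitemia, compounds were tested; SYBR Green I in detergent lysis buffer stained parasite DNA overnight.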

ATS189 = assay: as above; details: P. falciparum in erythrocytes, SYBR Green DNA, 72 h; series mostly up to 28.7 µM
Outline: as §1

CP191 = assay: as above; details: P. falciparum in erythrocytes, SYBR Green DNA, 72 h; series mostly up to 28.7 µM
Outline: as §1

CP203 = assay: as above; details: P. falciparum in erythrocytes, SYBR Green DNA, 72 h; series mostly up to 28.7 µM
Outline: as §1

CP247 = assay: as above; details: P. falciparum in erythrocytes, SYBR Green DNA, 72 h; series mostly up to 28.7 µM
Outline: as §1

CP291 = assay: as above; details: P. falciparum in erythrocytes, SYBR Green DNA, 72 h; series mostly up to 28.7 µM
Outline: as §1

DFO2036 = assay: as above; details: P. falciparum in erythrocytes, SYBR Green DNA, 72 h; series mostly up to 28.7 µM
Outline: as §1

DIV14 = assay: as above; details: P. falciparum in erythrocytes, SYBR Green DNA, 72 h; series mostly up to 28.7 µM
Outline: as §1

DIV17 = assay: as above; details: P. falciparum in erythrocytes, SYBR Green DNA, 72 h; series mostly up to 28.7 µM
Outline: as §1

GB4 = assay: as above; details: P. falciparum in erythrocytes, SYBR Green DNA, 72 h; series mostly up to 28.7 µM
Outline: as §1

PC49 = assay: as above; details: P. falciparum in erythrocytes, SYBR Green DNA, 72 h; series mostly up to 28.7 µM
Outline: as §1

TAB113 = assay: as above; details: P. falciparum in erythrocytes, SYBR Green DNA, 72 h; series mostly up to 28.7 µM
Outline: as §1

Chain of Transient receptor potential cation channel subfamily V member 1 (Homo sapiens) (Q8NER1 whole entry, looked up): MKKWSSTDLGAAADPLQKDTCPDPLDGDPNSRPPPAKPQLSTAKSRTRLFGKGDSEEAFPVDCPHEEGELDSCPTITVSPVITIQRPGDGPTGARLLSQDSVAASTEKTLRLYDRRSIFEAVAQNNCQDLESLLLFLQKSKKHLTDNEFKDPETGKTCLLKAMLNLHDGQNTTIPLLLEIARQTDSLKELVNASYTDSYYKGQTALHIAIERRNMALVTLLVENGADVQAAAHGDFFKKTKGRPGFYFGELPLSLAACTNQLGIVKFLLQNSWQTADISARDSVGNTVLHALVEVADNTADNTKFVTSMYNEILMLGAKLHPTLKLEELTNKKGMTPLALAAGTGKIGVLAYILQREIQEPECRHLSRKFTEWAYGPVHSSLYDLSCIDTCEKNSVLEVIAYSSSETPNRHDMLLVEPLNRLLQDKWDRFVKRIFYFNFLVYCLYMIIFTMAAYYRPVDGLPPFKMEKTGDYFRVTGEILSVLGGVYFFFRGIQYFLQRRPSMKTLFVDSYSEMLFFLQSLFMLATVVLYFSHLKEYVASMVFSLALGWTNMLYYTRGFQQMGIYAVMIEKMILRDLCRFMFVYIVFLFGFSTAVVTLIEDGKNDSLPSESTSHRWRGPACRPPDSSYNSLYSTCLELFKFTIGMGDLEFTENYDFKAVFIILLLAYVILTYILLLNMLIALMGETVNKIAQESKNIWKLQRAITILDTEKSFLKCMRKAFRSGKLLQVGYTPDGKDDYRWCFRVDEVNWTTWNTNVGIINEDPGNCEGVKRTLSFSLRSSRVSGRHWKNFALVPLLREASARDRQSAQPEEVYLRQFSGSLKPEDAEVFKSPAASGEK
Chain of ATP-dependent DNA helicase Q1 (Homo sapiens) (P46063 whole entry, looked up): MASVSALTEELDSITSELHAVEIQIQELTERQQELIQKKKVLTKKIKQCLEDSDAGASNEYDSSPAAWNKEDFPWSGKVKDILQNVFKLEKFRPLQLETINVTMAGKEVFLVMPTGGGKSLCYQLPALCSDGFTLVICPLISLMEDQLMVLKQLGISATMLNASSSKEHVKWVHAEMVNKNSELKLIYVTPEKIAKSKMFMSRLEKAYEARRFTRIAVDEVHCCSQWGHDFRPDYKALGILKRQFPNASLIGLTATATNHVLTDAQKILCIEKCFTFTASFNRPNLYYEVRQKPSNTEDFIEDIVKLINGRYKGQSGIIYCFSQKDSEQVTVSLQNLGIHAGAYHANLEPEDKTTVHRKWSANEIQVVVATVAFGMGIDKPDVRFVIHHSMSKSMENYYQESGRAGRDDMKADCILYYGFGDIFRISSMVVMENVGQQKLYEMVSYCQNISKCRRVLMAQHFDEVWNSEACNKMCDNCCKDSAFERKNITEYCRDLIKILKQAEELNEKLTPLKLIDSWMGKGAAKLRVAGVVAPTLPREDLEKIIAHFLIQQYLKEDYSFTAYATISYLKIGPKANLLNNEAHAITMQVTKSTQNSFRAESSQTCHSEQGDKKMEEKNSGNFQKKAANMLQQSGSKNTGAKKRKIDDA
Chain of Thyrotropin-releasing hormone receptor (Homo sapiens) (P34981 whole entry, looked up): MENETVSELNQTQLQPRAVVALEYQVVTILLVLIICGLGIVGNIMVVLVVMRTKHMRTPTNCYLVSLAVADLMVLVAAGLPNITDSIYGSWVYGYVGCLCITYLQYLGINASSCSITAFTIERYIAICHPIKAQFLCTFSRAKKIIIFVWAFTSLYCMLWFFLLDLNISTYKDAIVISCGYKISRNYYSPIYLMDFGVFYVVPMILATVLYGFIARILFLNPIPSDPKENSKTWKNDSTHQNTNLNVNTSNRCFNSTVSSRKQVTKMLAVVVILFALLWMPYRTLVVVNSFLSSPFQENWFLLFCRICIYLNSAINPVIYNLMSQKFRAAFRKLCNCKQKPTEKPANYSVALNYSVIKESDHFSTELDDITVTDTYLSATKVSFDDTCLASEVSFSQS
Chain of ATP-dependent 6-phosphofructokinase (Trypanosoma brucei brucei) (O15648 whole entry, looked up): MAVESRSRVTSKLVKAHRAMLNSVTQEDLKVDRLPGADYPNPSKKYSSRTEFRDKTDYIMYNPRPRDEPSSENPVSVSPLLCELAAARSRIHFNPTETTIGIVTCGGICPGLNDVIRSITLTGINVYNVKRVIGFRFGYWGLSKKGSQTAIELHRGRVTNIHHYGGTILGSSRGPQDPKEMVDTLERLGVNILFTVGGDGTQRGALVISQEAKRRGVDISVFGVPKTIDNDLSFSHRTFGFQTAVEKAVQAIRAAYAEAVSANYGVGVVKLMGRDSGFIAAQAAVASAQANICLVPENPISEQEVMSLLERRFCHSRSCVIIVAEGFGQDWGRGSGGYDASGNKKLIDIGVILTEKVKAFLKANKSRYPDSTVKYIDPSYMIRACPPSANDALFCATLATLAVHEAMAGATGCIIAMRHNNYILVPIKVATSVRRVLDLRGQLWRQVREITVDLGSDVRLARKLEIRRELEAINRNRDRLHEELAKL
Chain of Thyrotropin receptor (Homo sapiens) (P16473 whole entry, looked up): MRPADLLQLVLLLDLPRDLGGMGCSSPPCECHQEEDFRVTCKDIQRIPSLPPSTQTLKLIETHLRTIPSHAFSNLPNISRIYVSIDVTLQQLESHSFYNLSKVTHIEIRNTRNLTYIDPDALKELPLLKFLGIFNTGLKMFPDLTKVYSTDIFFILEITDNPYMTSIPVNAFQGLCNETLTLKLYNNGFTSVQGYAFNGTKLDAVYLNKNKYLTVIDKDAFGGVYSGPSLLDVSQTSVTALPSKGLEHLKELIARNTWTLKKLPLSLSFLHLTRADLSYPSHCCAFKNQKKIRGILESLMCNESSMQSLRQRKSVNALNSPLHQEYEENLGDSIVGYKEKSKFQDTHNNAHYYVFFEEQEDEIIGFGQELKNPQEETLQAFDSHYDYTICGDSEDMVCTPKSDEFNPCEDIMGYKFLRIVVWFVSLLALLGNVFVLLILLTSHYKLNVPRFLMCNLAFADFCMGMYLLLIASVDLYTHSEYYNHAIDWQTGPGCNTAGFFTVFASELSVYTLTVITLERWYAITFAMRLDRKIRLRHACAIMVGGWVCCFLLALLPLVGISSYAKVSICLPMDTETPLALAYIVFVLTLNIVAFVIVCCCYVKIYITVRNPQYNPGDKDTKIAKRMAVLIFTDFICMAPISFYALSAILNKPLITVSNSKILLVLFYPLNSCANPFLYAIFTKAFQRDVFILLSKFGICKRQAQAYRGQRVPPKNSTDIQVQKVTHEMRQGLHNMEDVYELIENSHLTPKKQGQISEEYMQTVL
Chain of Galactokinase (Homo sapiens) (P51570 whole entry, looked up): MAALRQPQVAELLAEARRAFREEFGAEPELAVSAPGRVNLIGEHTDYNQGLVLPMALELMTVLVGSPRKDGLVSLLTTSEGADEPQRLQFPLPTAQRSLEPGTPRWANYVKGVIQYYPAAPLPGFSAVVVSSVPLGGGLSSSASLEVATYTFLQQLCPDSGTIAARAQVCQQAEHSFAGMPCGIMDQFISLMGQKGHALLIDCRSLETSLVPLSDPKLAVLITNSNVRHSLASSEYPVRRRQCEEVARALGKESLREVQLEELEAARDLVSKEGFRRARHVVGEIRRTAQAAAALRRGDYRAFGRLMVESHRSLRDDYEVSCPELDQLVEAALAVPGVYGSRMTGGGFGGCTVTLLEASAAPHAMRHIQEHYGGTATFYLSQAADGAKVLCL

COc1ccc2c(c1)c(CC(=O)N1CCOCC1)c(C)n2C(=O)c1ccc(Cl)cc1
inactive: Potency [1] | Potency [2] | outcome [3] | outcome [4] | activation [5] 1.25% | outcome [6] | outcome [7]

C/C=C1\C2C=C(C)CC1(N)c1ccc(=O)[nH]c1C2 (stereo not given)
inactive: outcome [8] | Potency (AS120) | Potency (ATS189) | Potency (CP191) | Potency (CP203) | Potency (CP247) | Potency (CP291) | Potency (DFO2036) | Potency (DIV14) | Potency (DIV17) | Potency (GB4) | Potency (PC49) | Potency (TAB113)

From PubChem BioAssay (NCATS)
